Holding throughout (test): DAPPL (digital affinity profiling via proximity ligation, sequencing); 10 mM Tris-HCl pH 7.5, 50 mM NaCl, 1 mM DTT, 4% glycerol, room temperature, 30 min; GST-TFs on glutathione beads, 16-mer random dsDNA library, 0.1% formaldehyde crosslink after washing; high values mean tight binding
What all share (conditions): protein: recombinant; tags: N-terminal GST; dsDNA, one strand shown

One test has as its target T1, FLI1 (Homo sapiens, UniProt Q01543 1-452).
T1 sequence: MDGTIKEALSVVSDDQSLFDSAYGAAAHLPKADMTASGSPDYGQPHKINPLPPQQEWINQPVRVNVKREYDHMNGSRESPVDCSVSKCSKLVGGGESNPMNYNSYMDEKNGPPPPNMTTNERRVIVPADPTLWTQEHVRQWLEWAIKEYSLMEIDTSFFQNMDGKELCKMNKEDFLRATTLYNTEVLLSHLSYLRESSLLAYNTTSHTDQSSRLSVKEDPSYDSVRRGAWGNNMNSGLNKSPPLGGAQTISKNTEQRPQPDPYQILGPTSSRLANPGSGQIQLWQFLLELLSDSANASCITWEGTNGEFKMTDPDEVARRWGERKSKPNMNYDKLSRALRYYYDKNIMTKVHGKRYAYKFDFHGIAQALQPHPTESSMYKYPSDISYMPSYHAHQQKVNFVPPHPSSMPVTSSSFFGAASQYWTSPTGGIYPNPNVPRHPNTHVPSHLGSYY
In outline:
(§1)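 In yeast, human transcription factors were expressed with a GST fusion, then pulled down on glutathione beads and given DNA barcodes. Pooled with a tag-only sample, they were exposed to 200 nmole of a 16-mer random double-stranded DNA library (Tris/NaCl/DTT/glycerol buffer, room temperature, 30 min), washed, crosslinked with 0.1% formaldehyde, proximity-ligated using BsaI/T4 ligase for 1 h at 37 °C, PCR-amplified and read on an Illumina NextSeq500. Each hexamer's frequency of reads for a factor, divided by the matching frequency for the tag-only sample, gives the binding signal.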

A further test concerns the target T2, ELK1 (Homo sapiens, UniProt P19419 1-428).
T2 sequence: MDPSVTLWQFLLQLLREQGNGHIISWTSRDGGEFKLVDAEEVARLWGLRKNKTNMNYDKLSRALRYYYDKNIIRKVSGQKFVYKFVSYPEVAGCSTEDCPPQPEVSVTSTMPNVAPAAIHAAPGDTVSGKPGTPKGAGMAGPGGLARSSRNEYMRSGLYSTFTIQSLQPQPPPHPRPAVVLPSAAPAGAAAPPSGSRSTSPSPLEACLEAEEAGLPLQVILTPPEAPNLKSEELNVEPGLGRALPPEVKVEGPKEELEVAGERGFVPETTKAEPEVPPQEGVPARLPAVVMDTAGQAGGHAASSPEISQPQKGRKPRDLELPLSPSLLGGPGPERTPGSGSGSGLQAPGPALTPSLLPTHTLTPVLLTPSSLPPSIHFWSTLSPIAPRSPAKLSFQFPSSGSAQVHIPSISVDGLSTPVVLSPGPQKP
Summed up:
as §1

The next test concerns the target T3, GABPA (Homo sapiens, UniProt Q06546 1-454).
T3 sequence: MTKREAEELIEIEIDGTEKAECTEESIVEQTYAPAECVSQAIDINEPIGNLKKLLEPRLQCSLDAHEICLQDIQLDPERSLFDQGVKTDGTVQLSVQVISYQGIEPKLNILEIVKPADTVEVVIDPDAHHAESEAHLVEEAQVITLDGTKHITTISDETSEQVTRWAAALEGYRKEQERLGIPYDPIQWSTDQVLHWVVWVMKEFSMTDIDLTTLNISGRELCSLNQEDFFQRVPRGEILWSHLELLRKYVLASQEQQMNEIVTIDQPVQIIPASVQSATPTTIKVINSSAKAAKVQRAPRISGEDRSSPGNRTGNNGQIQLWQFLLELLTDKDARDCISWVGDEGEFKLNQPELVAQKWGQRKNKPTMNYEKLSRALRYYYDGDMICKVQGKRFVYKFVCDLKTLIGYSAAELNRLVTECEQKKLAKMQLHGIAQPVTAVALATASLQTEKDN
In outline: as §1

The target in a further test is T4, ERG (Homo sapiens, UniProt P11308 1-479).
T4 sequence: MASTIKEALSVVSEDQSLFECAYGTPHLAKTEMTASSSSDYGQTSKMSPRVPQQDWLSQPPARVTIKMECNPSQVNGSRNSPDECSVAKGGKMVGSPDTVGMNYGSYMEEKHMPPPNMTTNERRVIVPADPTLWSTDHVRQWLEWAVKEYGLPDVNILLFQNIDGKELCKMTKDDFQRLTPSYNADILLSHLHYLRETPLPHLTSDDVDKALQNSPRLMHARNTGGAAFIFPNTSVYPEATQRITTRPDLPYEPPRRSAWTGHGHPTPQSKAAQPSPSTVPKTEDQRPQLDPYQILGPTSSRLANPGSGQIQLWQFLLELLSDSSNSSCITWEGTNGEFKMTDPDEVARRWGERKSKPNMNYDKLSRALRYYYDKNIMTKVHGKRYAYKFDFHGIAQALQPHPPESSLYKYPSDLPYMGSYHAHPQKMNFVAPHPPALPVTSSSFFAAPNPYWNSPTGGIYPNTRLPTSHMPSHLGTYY
In outline:
as §1

The target of the next test is ELF1 (Homo sapiens, UniProt P32519 1-619). In outline:
as §1

The target in a further test is T5, EHF (Homo sapiens, UniProt Q9NZC4 1-300).
T5 sequence: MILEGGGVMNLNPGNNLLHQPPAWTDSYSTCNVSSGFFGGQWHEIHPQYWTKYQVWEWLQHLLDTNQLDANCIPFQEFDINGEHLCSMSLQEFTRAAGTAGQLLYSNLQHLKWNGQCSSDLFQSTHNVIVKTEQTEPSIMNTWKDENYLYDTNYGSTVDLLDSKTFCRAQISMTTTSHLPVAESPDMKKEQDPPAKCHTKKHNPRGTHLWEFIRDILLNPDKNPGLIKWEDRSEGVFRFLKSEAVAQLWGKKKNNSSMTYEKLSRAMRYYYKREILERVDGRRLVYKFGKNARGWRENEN
Summed up:
as §1

A further test addresses SPI1 (Homo sapiens, UniProt P17947 1-270). Summed up:
as §1

The next test concerns the target SPIB (Homo sapiens, UniProt Q01892 1-262). Summed up:
as §1

In another test the target is T6, ELK3 (Homo sapiens, UniProt P41970 1-407).
T6 sequence: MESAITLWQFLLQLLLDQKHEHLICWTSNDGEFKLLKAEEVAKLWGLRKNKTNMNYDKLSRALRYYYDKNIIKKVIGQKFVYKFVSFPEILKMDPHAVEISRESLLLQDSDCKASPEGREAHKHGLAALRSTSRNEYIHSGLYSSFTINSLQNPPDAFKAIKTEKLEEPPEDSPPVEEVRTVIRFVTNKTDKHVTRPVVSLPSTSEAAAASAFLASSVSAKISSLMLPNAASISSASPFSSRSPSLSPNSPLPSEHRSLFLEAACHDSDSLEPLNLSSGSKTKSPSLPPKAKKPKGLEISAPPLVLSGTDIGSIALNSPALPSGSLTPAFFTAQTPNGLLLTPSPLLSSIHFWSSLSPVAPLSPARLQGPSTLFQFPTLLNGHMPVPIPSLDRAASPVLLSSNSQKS
In outline: as §1

ELF1, sequence (P32519 whole entry): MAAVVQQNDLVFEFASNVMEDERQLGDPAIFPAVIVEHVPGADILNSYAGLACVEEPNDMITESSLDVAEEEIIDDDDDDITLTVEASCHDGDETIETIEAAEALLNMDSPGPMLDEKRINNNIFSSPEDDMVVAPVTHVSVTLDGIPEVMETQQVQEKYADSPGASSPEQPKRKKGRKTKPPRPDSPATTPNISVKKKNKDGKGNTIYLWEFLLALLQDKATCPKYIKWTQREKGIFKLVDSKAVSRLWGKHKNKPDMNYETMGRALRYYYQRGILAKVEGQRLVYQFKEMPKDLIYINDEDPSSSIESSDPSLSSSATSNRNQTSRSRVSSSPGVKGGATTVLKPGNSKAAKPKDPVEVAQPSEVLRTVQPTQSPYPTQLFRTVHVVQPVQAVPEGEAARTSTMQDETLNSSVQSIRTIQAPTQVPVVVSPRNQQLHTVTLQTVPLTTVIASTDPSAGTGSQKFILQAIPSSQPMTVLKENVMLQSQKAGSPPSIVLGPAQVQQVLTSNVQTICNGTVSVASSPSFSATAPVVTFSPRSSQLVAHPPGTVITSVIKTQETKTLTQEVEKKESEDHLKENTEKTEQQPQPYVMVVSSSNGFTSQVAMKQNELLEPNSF
SPIB, sequence (Q01892 whole entry): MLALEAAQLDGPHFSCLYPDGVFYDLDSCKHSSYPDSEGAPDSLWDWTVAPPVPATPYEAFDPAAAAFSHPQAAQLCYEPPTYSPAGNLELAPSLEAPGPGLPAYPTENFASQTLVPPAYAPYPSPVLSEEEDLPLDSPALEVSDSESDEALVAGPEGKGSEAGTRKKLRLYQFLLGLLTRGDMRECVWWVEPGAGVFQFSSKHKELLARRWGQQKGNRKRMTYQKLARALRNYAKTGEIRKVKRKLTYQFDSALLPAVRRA

Consider CTCTCG, for which the binding signal with FLI1 was 1.42 fold enrichment (6-mer frequency, TF over GST control); with ELK1 it was 1.34 fold enrichment (6-mer frequency, TF over GST control); in the test with GABPA, 1.37 fold enrichment (6-mer frequency, TF over GST control); with ERG, 1.44 fold enrichment (6-mer frequency, TF over GST control); with ELF1 it was 1.49 fold enrichment (6-mer frequency, TF over GST control); in the test with EHF it was 1.31 fold enrichment (6-mer frequency, TF over GST control). For the same sequence, the binding signal is 1.45 fold enrichment (6-mer frequency, TF over GST control) with SPI1; 1.37 fold enrichment (6-mer frequency, TF over GST control) with SPIB; 1.47 fold enrichment (6-mer frequency, TF over GST control) with ELK3.

As for TTACTC, the binding signal with FLI1 was 1.31 fold enrichment (6-mer frequency, TF over GST control); with ELK1, 1.24 fold enrichment (6-mer frequency, TF over GST control); in the test with GABPA, 1.26 fold enrichment (6-mer frequency, TF over GST control); with ERG, 1.19 fold enrichment (6-mer frequency, TF over GST control); with ELF1, 1.24 fold enrichment (6-mer frequency, TF over GST control); with EHF it was 1.34 fold enrichment (6-mer frequency, TF over GST control). The binding signal is 1.32 fold enrichment (6-mer frequency, TF over GST control) with SPI1; 1.24 fold enrichment (6-mer frequency, TF over GST control) in the test with SPIB; 1.26 fold enrichment (6-mer frequency, TF over GST control) with ELK3.

Regarding CCTGTT, the binding signal in the test with FLI1 was 1.79 fold enrichment (6-mer frequency, TF over GST control); with ELK1, 1.63 fold enrichment (6-mer frequency, TF over GST control); with GABPA, 1.73 fold enrichment (6-mer frequency, TF over GST control); in the test with ERG, 1.72 fold enrichment (6-mer frequency, TF over GST control); with ELF1 it was 1.75 fold enrichment (6-mer frequency, TF over GST control); with EHF, 1.76 fold enrichment (6-mer frequency, TF over GST control). The binding signal in the test with SPI1 was 2 fold enrichment (6-mer frequency, TF over GST control); with SPIB it was 1.75 fold enrichment (6-mer frequency, TF over GST control); with ELK3, 1.94 fold enrichment (6-mer frequency, TF over GST control).

As for ACTCTG, the binding signal in the test with FLI1 was 1.28 fold enrichment (6-mer frequency, TF over GST control); with ELK1 it was 1.23 fold enrichment (6-mer frequency, TF over GST control); with GABPA, 1.38 fold enrichment (6-mer frequency, TF over GST control); in the test with ERG, 1.24 fold enrichment (6-mer frequency, TF over GST control); with ELF1, 1.37 fold enrichment (6-mer frequency, TF over GST control); in the test with EHF, 1.33 fold enrichment (6-mer frequency, TF over GST control). For the same sequence, the binding signal in the test with SPI1 was 1.26 fold enrichment (6-mer frequency, TF over GST control); in the test with SPIB, 1.21 fold enrichment (6-mer frequency, TF over GST control); with ELK3, 1.14 fold enrichment (6-mer frequency, TF over GST control).

Consider TGCTCC, for which the binding signal was 1.53 fold enrichment (6-mer frequency, TF over GST control) with FLI1; 1.41 fold enrichment (6-mer frequency, TF over GST control) with ELK1; 1.45 fold enrichment (6-mer frequency, TF over GST control) with GABPA; 1.37 fold enrichment (6-mer frequency, TF over GST control) in the test with ERG; 1.31 fold enrichment (6-mer frequency, TF over GST control) with ELF1; 1.46 fold enrichment (6-mer frequency, TF over GST control) in the test with EHF. Further, the binding signal was 1.38 fold enrichment (6-mer frequency, TF over GST control) with SPI1; 1.41 fold enrichment (6-mer frequency, TF over GST control) in the test with SPIB; 1.38 fold enrichment (6-mer frequency, TF over GST control) in the test with ELK3.

As for TATGCT, the binding signal was 1.28 fold enrichment (6-mer frequency, TF over GST control) with FLI1; 1.28 fold enrichment (6-mer frequency, TF over GST control) in the test with ELK1; 1.32 fold enrichment (6-mer frequency, TF over GST control) with GABPA; 1.26 fold enrichment (6-mer frequency, TF over GST control) in the test with ERG; 1.29 fold enrichment (6-mer frequency, TF over GST control) with ELF1; 1.33 fold enrichment (6-mer frequency, TF over GST control) in the test with EHF. Besides, the binding signal was 1.41 fold enrichment (6-mer frequency, TF over GST control) with SPI1; 1.33 fold enrichment (6-mer frequency, TF over GST control) with SPIB; 1.22 fold enrichment (6-mer frequency, TF over GST control) with ELK3.

As to ACTCTT, the binding signal was 1.17 fold enrichment (6-mer frequency, TF over GST control) in the test with FLI1; 1.24 fold enrichment (6-mer frequency, TF over GST control) with ELK1; 1.22 fold enrichment (6-mer frequency, TF over GST control) with GABPA; 1.24 fold enrichment (6-mer frequency, TF over GST control) in the test with ERG; 1.25 fold enrichment (6-mer frequency, TF over GST control) with ELF1; 1.2 fold enrichment (6-mer frequency, TF over GST control) in the test with EHF. The binding signal with SPI1 was 1.19 fold enrichment (6-mer frequency, TF over GST control); with SPIB it was 1.25 fold enrichment (6-mer frequency, TF over GST control); with ELK3, 1.47 fold enrichment (6-mer frequency, TF over GST control).

Values taken from article PMC7862700, “An all-to-all approach to the identification of sequence-specific readers for epigenetic DNA modifications on cytosine”.
